PubChem BioAssay AID1159580 (chemical genetic matrix, 2015)
Hit rate of the full screen: of about 5,500 compounds, about 2,000 (36%) were called active. Not shown: some 18% with an inconclusive outcome. Cut-off read from the data, not from the text of the source: active = normalized growth mostly below about 0.91 (no sharp cut-off); inconclusive = no clear call, values can overlap the other calls; inactive = mostly above about 0.92. This is one part of the list.

Test: chemical genetic growth profiling, strain panel (AID 1159580);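 note: tested at 20 µM; growth read once vehicle control cultures reached saturation at 30 °C; 1 = growth at the plate median or of vehicle wells; lower values mean less growth of the strain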
Conditions: growth OD

Measured: normalized growth

O=c1[nH]c(=O)n(C2C[C@H](O)[C@@H](CO)O2)cc1C(F)(F)F (stereo partly specified)
inactive: S. cerevisiae deletion strains, locus YKL009W, strain mrt4, stronger effect = lower value 0.981 | S. cerevisiae deletion strains, locus YKL068W, stronger effect = lower value 0.978 | S. cerevisiae deletion strains, locus YKL085W, strain MDH1 (second series), stronger effect = lower value 0.974 | S. cerevisiae deletion strains, locus YKL085W, strain MDH1, stronger effect = lower value 0.974 | S. cerevisiae deletion strains, locus YKL160W, strain elf1, stronger effect = lower value 0.954 | S. cerevisiae deletion strains, locus YKL190W, strain CNB1, stronger effect = lower value 0.996 | S. cerevisiae deletion strains, locus YKR001C, strain vps1, stronger effect = lower value 0.982 | S. cerevisiae deletion strains, locus YKR026C, strain gcn3, stronger effect = lower value 0.973 | S. cerevisiae deletion strains, locus YKR091W, strain srl3, stronger effect = lower value 0.96 | S. cerevisiae deletion strains, locus YLL001W, strain dnm1, stronger effect = lower value 0.994 | S. cerevisiae deletion strains, locus YLL026W, stronger effect = lower value 0.962 | S. cerevisiae deletion strains, locus YLL041C, strain sdh2, stronger effect = lower value 0.954 | S. cerevisiae deletion strains, locus YLR027C, strain aat2, stronger effect = lower value 0.965 | S. cerevisiae deletion strains, locus YLR039C, strain RIC1, stronger effect = lower value 0.934 | S. cerevisiae deletion strains, locus YLR058C, strain SHM2, stronger effect = lower value 0.968 | S. cerevisiae deletion strains, locus YLR102C, strain apc9, stronger effect = lower value 0.98 | S. cerevisiae deletion strains, locus YLR113W, strain HOG1, stronger effect = lower value 0.996 | S. cerevisiae deletion strains, locus YLR221C, strain rsa3, stronger effect = lower value 0.988 | S. cerevisiae deletion strains, locus YLR258W, strain gsy2, stronger effect = lower value 0.965 | S. cerevisiae deletion strains, locus YLR262C, strain YPT6 (second series), stronger effect = lower value 0.936 | S. cerevisiae deletion strains, locus YLR262C, strain YPT6, stronger effect = lower value 0.955 | S. cerevisiae deletion strains, locus YLR268W, strain sec22, stronger effect = lower value 0.962 | S. cerevisiae deletion strains, locus YLR320W, strain mms22, stronger effect = lower value 1 | S. cerevisiae deletion strains, locus YLR330W, strain CHS5, stronger effect = lower value 0.988 | S. cerevisiae deletion strains, locus YLR342W, strain FKS1 (second series), stronger effect = lower value 1 | S. cerevisiae deletion strains, locus YLR342W, strain FKS1, stronger effect = lower value 0.966 | S. cerevisiae deletion strains, locus YLR357W, strain rsc2, stronger effect = lower value 0.981 | S. cerevisiae deletion strains, locus YLR370C, strain arc18, stronger effect = lower value 0.947 | S. cerevisiae deletion strains, locus YLR371W, strain rom2, stronger effect = lower value 0.97 | S. cerevisiae deletion strains, locus YLR384C, strain iki3, stronger effect = lower value 0.952 | S. cerevisiae deletion strains, locus YLR418C, strain cdc73, stronger effect = lower value 0.975 | S. cerevisiae deletion strains, locus YML016C, strain PPZ1, stronger effect = lower value 0.993 | S. cerevisiae deletion strains, locus YML032C, strain rad52, stronger effect = lower value 0.979 | S. cerevisiae deletion strains, locus YML120C, strain ndi1, stronger effect = lower value 0.992 | S. cerevisiae deletion strains, locus YML124C, strain tub3, stronger effect = lower value 0.972 | S. cerevisiae deletion strains, locus YMR058W, strain fet3, stronger effect = lower value 0.952 | S. cerevisiae deletion strains, locus YMR078C, strain ctf18, stronger effect = lower value 0.972 | S. cerevisiae deletion strains, locus YMR125W, strain sto1, stronger effect = lower value 0.95 | S. cerevisiae deletion strains, locus YMR129W, stronger effect = lower value 0.967 | S. cerevisiae deletion strains, locus YMR205C, strain PFK2, stronger effect = lower value 0.983 | S. cerevisiae deletion strains, locus YMR223W, strain ubp8, stronger effect = lower value 0.988 | S. cerevisiae deletion strains, locus YMR231W, strain pep5, stronger effect = lower value 0.981 | S. cerevisiae deletion strains, locus YMR263W, strain SAP30, stronger effect = lower value 1 | S. cerevisiae deletion strains, locus YMR307W, strain GAS1, stronger effect = lower value 0.978 | S. cerevisiae deletion strains, locus YNL067W, strain RPL9B, stronger effect = lower value 0.992 | S. cerevisiae deletion strains, locus YNL071W, strain lat1, stronger effect = lower value 1 | S. cerevisiae deletion strains, locus YNL128W, strain TEP1, stronger effect = lower value 0.976 | S. cerevisiae deletion strains, locus YNL153C, strain GIM3, stronger effect = lower value 0.992 | S. cerevisiae deletion strains, locus YNL183C, strain NPR1, stronger effect = lower value 0.966 | S. cerevisiae deletion strains, locus YNL209W, strain ssb2, stronger effect = lower value 0.961 | S. cerevisiae deletion strains, locus YNL233W, strain BNI4, stronger effect = lower value 0.978 | S. cerevisiae deletion strains, locus YNL248C, strain rpa49, stronger effect = lower value 0.926 | S. cerevisiae deletion strains, locus YNL250W, strain rad50, stronger effect = lower value 0.951 | S. cerevisiae deletion strains, locus YNL271C, strain bni1, stronger effect = lower value 0.983 | S. cerevisiae deletion strains, locus YNL298W, strain CLA4, stronger effect = lower value 0.971 | S. cerevisiae deletion strains, locus YNL307C, strain MCK1, stronger effect = lower value 0.972 | S. cerevisiae deletion strains, locus YNL322C, strain KRE1 (second series), stronger effect = lower value 0.935 | S. cerevisiae deletion strains, locus YNL322C, strain KRE1, stronger effect = lower value 0.989 | S. cerevisiae deletion strains, locus YNR049C, strain mso1, stronger effect = lower value 0.957 | S. cerevisiae deletion strains, locus YNR052C, strain pop2, stronger effect = lower value 0.992 | S. cerevisiae deletion strains, locus YOL006C, strain TOP1, stronger effect = lower value 0.969 | S. cerevisiae deletion strains, locus YOL012C, strain htz1 0.749 | S. cerevisiae deletion strains, locus YOL147C, strain pex11, stronger effect = lower value 0.974 | S. cerevisiae deletion strains, locus YOR001W, strain rrp6, stronger effect = lower value 0.99 | S. cerevisiae deletion strains, locus YOR061W, strain CKA2, stronger effect = lower value 0.987 | S. cerevisiae deletion strains, locus YOR069W, strain VPS5, stronger effect = lower value 0.983 | S. cerevisiae deletion strains, locus YOR070C, strain gyp1, stronger effect = lower value 0.977 | S. cerevisiae deletion strains, locus YOR080W, strain dia2, stronger effect = lower value 0.96 | S. cerevisiae deletion strains, locus YOR083W, strain WHI5, stronger effect = lower value 0.917 | S. cerevisiae deletion strains, locus YOR106W, strain vam3, stronger effect = lower value 0.95 | S. cerevisiae deletion strains, locus YOR136W, strain idh2, stronger effect = lower value 0.978 | S. cerevisiae deletion strains, locus YOR144C, strain elg1, stronger effect = lower value 0.97 | S. cerevisiae deletion strains, locus YOR184W, strain ser1, stronger effect = lower value 0.983 | S. cerevisiae deletion strains, locus YOR231W, strain MKK1, stronger effect = lower value 0.992 | S. cerevisiae deletion strains, locus YOR265W, strain rbl2, stronger effect = lower value 0.971 | S. cerevisiae deletion strains, locus YOR270C, strain vph1, stronger effect = lower value 0.948 | S. cerevisiae deletion strains, locus YOR290C, strain snf2, stronger effect = lower value 0.949 | S. cerevisiae deletion strains, locus YOR316C, strain cot1, stronger effect = lower value 0.983 | S. cerevisiae deletion strains, locus YPL051W, strain arl3, stronger effect = lower value 0.981 | S. cerevisiae deletion strains, locus YPL055C, strain LGE1, stronger effect = lower value 0.985 | S. cerevisiae deletion strains, locus YPL078C, strain atp4, stronger effect = lower value 0.988 | S. cerevisiae deletion strains, locus YPL106C, strain sse1, stronger effect = lower value 0.944 | S. cerevisiae deletion strains, locus YPL240C, strain hsp82, stronger effect = lower value 0.969 | S. cerevisiae deletion strains, locus YPL241C, strain CIN2, stronger effect = lower value 0.983 | S. cerevisiae deletion strains, locus YPL256C, strain CLN2, stronger effect = lower value 1.04 | S. cerevisiae deletion strains, locus YPR119W, strain clb2, stronger effect = lower value 0.987 | S. cerevisiae deletion strains, locus YPR141C, strain kar3, stronger effect = lower value 0.959 | S. cerevisiae deletion strains, locus YPR163C, strain tif3, stronger effect = lower value 0.972 | S. cerevisiae deletion strains, locus YPR167C, strain met16, stronger effect = lower value 0.971 | S. cerevisiae deletion strains, strain wtn01, stronger effect = lower value 0.985 | S. cerevisiae strains, strain wild type, stronger effect = lower value 0.985
